The supplement of paper PMC10849652
The full data set covers some 7,900 targets. This sample favours those with a hit. About 0.6% of all pairs of compound and target were hits. A number with no mark means an inactive call.

Experiments:
Assay in all cases: log2 fold change, soluble protein after heating vs DMSO (PISA); higher = thermal stabilisation; K562 cells, 10 uM, 30 min; active = over 0.2 and 3.5 SD of the protein, either way, in both replicates (recomputed)
[1] = compound: CC1=C(C=C(C=C1)NC(=O)C2=CC(=CC=C2)C(C)(C)C#N)NC3=CC4=C(C=C3)N=CN(C4=O)C
Method in brief: (§1)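 Soluble protein was quantified by TMTpro 16plex LC-MS/MS after channel sums were equalised. It was obtained as the supernatant after 21,000xg for 90 min from pooled aliquots of K562 cells (2×10^6 cells/mL, 10 μM compound, 30 min) heated for 3 min across 48°C-58°C and extracted in PBS with 0.5% NP-40 at 4°C. Thermal stability values are relative to control samples and come from duplicates. They are given as log2 fold changes.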

[2] = compound: CC1=C(C=C(C=C1)NC(=O)C2=CC(=CC=C2)N(C)C)NC(=O)C3=CC=C(C=C3)O
Method in brief: as §1

[3] = compound: CC1=CC=C(C=C1)SC2=C3C=C(SC3=CN=C2)C(=O)N
Method in brief: as §1

[4] = compound: CC1=NC(=CC=C1)C2=C(N=C(N2)C(C)(C)C)C3=CC4=NC=CN=C4C=C3
Method in brief: as §1

Nexturastat A = compound: CCCCN(Cc1ccc(C(=O)NO)cc1)C(=O)Nc1ccccc1 [Nexturastat A]
Method in brief: as §1

vemurafenib = compound: CCCS(=O)(=O)Nc1ccc(F)c(C(=O)c2c[nH]c3ncc(-c4ccc(Cl)cc4)cc23)c1F [vemurafenib]
Method in brief: as §1

[5] = compound: CCCS(=O)(=O)Nc1ccc(F)c(C(=O)c2c[nH]c3ncc(Cl)cc23)c1F
Method in brief: as §1

[6] = compound: CCCc1cc(C)[nH]c(=O)c1CNC(=O)c1cc(-c2ccnc(N3CCN(C)CC3)c2)cc2c1cnn2C(C)C
Method in brief: as §1

givinostat = compound: CCN(CC)Cc1ccc2cc(COC(=O)Nc3ccc(C(=O)NO)cc3)ccc2c1 [givinostat]
Method in brief: as §1

barasertib = compound: CCN(CCCOc1ccc2c(Nc3cc(CC(=O)Nc4cccc(F)c4)[nH]n3)ncnc2c1)CCOP(=O)(O)O [barasertib]
Method in brief: as §1

[7] = compound: CC[C@@H]1C(=O)N(C)c2cnc(Nc3ccc(C(=O)NC4CCN(C)CC4)cc3OC)nc2N1C1CCCC1
Method in brief: as §1

volasertib = compound: CC[C@@H]1C(=O)N(C)c2cnc(Nc3ccc(C(=O)N[C@H]4CC[C@H](N5CCN(CC6CC6)CC5)CC4)cc3OC)nc2N1C(C)C [volasertib]
Method in brief: as §1

[8] = compound: CC[C@H](C)N1C=C(C2=C(C=C(C=C21)C3=CN=C(C=C3)N4CCNCC4)C(=O)NCC5=C(C=C(NC5=O)C)C)C
Method in brief: as §1

epoxomicin = compound: CC[C@H](C)[C@@H](C(=O)N[C@@H]([C@@H](C)O)C(=O)N[C@@H](CC(C)C)C(=O)[C@]1(CO1)C)NC(=O)[C@H]([C@@H](C)CC)N(C)C(=O)C [epoxomicin]
Method in brief: as §1

[9] = compound: CCn1c(C(=O)N(C2CC2)C2CC2)cc2c3c(ncn3C)c(Nc3cc(C)n(C)n3)nc21
Method in brief: as §1

[10] = compound: CCn1cc(-c2ccnc3[nH]c(-c4cccc(CN(C)C)c4)cc23)c(-c2ccc(NC(=O)N(C)C)cc2)n1
Method in brief: as §1

[11] = compound: CN(C)CC(=O)Nc1ccc2[nH]c(=O)c3ccccc3c2c1
Method in brief: as §1

rosiglitazone = compound: CN(CCOC1=CC=C(C=C1)C[C@H]2C(=O)NC(=O)S2)C3=CC=CC=N3 (racemic) [rosiglitazone]
Method in brief: as §1

[12] = compound: CN1C2=C(C3=C1C(=O)N(N=C3)CC4=CC(=CC=C4)N)SC(=C2)S(=O)C
Method in brief: as §1

[13] = compound: CN1CCC(CNc2ccc3ncc(-c4cccc(OC(F)(F)F)c4)n3n2)CC1
Method in brief: as §1

Sequence of UniProt Q16822 (Q16822 whole entry, looked up): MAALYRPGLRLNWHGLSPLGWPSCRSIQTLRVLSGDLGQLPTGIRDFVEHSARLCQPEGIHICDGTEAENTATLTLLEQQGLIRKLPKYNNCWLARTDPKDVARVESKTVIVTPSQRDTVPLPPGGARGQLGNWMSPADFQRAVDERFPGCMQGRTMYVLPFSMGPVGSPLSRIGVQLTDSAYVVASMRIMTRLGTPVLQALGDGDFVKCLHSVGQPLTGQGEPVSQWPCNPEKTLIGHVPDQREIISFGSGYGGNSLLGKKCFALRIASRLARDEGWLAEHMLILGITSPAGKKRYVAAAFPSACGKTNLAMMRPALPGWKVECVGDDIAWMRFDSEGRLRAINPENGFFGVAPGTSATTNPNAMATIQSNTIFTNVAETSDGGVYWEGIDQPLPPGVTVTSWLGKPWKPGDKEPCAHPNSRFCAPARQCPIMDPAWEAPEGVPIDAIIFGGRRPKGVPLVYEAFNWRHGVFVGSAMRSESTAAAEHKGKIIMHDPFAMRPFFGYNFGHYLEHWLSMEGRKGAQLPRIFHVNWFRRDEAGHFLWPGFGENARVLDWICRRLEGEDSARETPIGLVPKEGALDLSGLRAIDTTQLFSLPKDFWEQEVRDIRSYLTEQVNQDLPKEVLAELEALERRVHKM
Sequence of UniProt Q5VU43 (Q5VU43 whole entry, looked up): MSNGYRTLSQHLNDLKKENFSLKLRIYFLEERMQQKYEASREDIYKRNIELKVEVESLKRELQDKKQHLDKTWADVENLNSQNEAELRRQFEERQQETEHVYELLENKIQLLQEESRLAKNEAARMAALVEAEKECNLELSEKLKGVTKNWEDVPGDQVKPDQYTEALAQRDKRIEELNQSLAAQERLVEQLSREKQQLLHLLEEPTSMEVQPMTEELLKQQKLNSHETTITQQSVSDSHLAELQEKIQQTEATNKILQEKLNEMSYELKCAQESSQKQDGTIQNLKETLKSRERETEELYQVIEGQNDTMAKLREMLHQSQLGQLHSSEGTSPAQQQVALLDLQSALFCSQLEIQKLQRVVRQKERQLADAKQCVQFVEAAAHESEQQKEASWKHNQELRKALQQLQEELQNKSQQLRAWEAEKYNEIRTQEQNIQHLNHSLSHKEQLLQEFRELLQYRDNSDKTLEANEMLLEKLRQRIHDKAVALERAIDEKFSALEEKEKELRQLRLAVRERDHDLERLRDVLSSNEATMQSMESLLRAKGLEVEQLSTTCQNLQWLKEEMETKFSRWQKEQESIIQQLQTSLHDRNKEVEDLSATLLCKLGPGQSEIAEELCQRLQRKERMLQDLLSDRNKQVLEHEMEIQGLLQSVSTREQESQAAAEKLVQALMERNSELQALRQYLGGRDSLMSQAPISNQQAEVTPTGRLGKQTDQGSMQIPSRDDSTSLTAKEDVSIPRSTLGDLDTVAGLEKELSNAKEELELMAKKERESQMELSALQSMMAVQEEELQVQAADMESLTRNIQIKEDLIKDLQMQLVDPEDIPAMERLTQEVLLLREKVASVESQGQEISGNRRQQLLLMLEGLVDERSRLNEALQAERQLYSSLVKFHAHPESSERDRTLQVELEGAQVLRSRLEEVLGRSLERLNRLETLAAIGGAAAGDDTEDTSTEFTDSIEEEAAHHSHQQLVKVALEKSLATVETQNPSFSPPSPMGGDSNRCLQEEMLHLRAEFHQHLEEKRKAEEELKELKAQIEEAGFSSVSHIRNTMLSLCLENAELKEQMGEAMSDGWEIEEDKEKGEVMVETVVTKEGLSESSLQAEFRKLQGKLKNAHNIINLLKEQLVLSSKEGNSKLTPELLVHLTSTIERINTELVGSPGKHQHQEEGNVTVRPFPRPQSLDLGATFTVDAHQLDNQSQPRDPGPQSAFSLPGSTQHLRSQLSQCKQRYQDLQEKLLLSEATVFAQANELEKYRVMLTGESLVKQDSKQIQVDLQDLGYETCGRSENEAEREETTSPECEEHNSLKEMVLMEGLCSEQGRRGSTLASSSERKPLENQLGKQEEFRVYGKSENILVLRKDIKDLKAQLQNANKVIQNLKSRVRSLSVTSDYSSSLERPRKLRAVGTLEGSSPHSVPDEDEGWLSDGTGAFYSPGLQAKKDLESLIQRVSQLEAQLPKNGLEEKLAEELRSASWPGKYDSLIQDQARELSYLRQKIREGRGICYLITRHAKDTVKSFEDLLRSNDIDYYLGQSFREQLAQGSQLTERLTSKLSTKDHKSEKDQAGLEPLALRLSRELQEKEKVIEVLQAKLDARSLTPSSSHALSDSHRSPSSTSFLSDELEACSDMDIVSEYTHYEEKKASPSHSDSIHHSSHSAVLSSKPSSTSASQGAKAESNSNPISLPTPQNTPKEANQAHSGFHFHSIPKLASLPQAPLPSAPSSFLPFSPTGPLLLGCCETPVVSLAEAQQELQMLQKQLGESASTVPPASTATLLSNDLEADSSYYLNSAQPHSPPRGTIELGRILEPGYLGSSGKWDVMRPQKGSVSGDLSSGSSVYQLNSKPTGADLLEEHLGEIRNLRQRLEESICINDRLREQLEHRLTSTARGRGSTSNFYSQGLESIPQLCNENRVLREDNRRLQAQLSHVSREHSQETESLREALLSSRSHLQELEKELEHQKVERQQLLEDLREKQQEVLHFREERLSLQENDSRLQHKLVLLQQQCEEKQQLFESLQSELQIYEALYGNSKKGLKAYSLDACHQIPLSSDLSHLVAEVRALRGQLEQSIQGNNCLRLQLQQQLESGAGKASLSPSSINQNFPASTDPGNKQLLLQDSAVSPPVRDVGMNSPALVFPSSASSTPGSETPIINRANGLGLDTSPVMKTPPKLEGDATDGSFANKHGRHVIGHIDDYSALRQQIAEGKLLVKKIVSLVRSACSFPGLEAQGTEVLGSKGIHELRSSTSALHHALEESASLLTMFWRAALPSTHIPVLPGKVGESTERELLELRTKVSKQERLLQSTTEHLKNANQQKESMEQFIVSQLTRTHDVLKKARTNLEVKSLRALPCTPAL
Sequence of UniProt Q9Y2I7 (Q9Y2I7 whole entry, looked up): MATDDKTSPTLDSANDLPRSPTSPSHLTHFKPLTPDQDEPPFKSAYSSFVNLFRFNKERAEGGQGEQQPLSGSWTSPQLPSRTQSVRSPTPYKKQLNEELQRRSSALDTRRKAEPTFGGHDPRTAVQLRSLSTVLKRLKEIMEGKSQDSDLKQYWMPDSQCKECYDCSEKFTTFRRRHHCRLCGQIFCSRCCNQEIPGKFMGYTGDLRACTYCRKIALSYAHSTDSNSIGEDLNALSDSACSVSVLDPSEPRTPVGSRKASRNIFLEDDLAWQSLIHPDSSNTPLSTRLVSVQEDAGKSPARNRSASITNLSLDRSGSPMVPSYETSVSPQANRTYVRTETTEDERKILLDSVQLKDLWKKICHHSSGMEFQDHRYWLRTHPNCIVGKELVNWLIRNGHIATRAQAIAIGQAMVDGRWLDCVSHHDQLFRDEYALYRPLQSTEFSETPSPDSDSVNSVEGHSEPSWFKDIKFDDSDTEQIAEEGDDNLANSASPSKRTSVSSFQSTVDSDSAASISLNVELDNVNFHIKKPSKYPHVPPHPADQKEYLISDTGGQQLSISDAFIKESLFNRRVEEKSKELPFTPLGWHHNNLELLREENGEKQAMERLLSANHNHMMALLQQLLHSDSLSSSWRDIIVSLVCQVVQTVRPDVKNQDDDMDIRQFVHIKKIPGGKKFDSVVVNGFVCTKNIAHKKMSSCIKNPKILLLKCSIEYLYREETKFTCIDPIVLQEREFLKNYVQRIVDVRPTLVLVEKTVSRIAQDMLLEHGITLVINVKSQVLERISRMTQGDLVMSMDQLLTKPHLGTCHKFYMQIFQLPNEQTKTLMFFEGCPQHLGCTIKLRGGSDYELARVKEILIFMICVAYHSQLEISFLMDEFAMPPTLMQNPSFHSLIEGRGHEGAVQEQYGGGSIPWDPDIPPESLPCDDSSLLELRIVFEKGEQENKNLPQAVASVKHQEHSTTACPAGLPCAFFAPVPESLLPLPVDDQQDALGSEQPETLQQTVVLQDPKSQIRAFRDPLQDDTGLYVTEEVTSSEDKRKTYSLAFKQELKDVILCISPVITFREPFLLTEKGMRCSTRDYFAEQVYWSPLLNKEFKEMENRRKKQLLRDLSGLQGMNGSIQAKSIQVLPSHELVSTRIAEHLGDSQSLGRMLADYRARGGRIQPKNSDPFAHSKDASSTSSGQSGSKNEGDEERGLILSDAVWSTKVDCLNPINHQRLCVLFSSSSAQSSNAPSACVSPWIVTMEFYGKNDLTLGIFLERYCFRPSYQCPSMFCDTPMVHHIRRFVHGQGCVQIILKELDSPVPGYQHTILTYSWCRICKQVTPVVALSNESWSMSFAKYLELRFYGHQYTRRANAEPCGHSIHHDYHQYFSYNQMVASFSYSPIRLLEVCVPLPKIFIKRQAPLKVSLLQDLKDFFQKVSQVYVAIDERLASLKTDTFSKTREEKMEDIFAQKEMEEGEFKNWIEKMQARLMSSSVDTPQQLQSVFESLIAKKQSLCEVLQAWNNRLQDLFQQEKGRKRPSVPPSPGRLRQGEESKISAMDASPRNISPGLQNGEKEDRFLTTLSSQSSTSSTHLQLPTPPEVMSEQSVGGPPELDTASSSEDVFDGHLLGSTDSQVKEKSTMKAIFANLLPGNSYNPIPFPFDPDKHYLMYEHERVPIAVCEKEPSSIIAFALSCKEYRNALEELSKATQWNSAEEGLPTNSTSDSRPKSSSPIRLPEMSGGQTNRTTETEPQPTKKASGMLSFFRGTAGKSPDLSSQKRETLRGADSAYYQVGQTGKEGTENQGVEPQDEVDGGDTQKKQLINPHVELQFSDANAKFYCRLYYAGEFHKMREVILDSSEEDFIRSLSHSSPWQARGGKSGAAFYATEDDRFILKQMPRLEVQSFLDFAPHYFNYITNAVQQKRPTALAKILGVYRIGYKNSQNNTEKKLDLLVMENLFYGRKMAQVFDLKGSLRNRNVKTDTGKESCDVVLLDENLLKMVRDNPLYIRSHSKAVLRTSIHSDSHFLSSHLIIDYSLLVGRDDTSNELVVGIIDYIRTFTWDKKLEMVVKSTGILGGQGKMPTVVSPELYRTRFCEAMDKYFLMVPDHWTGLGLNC

Target | log2 fold change [1] | log2 fold change [2] | log2 fold change [3] | log2 fold change [4] | log2 fold change (Nexturastat A) | log2 fold change (vemurafenib) | log2 fold change [5] | log2 fold change [6] | log2 fold change (givinostat) | log2 fold change (barasertib) | log2 fold change [7] | log2 fold change (volasertib) | log2 fold change [8] | log2 fold change (epoxomicin) | log2 fold change [9] | log2 fold change [10] | log2 fold change [11] | log2 fold change (rosiglitazone) | log2 fold change [12] | log2 fold change [13]
PEX11B (UniProt O96011) | 0.06 | -0.039 | 0.321 | -0.008 | -0.076 | 0.08 | 0 | 0.029 | 0.008 | -0.002 | 0.071 | -0.018 | -0.038 | -0.013 | 0.006 | 0.04 | 0.064 | 0.007 | -0.085 | 0.239
PRMT3 (UniProt O60678) | 0.016 | -0.025 | 0.044 | 0.076 | -0.026 | 0.056 | 0.055 | 0 | -0.013 | 0.035 | -0.126 | -0.411 (active) | 0.039 | 0.033 | 0.005 | -0.093 | 0.039 | 0.077 | -0.008 | -0.953 (active)
PCK2 (UniProt Q16822) | -0.002 | -0.064 | -0.008 | 0.045 | -0.065 | -0.006 | 0.002 | 0.014 | -0.13 | 0.011 | 0.012 | -0.076 | 0.033 | 0.059 | 0.016 | -0.07 | 0 | 0.011 | -0.094 | 0.027
PSMB6 (UniProt P28072) | 0.002 | 0.306 | -0.036 | -0.001 | -0.019 | -0.038 | -0.062 | -0.024 | -0.025 | -0.04 | 0.029 | 0.195 | -0.055 | -0.241 (active) | 0.013 | 0.259 | -0.019 | -0.027 | 0.053 | 0.03
PARN (UniProt O95453) | -0.038 | -0.004 | 0.004 | 0.013 | -0.069 | 0 | 0.043 | -0.058 | 0.059 | 0.057 | -0.146 | -0.401 (active) | 0.059 | 0.051 | -0.021 | -0.076 | 0.017 | 0.017 | -0.057 | -0.196
PRIM2 (UniProt P49643) | -0.028 | -0.018 | -0.019 | 0.054 | 0.017 | 0.054 | 0.03 | 0.023 | 0.085 | 0.08 | -0.119 | -0.285 (active) | 0.147 | 0.02 | -0.041 | -0.07 | 0.076 | 0.065 | 0.013 | -0.131
PDS5B (UniProt Q9NTI5) | -0.088 | 0.086 | 0.176 | 0.109 | -0.011 | -0.032 | 0.32 | -0.058 | 0.135 | 0.047 | -0.004 | 0.024 | 0.12 | 0.105 | -0.113 | 0.103 | 0.079 | 0.035 | 0.131 | -0.41
PIKFYVE (UniProt Q9Y2I7) | -0.012 | -0.02 | 0.005 | 0.006 | 0.004 | 0.091 | 0.109 | -0.001 | 0.054 | 0.013 | -0.182 | -0.499 (active) | 0.103 | -0.031 | -0.049 | -0.032 | 0.032 | 0.168 | -0.05 | -0.239
PRKAA1 isoform 2 (UniProt Q13131) | -0.029 | 0.001 | -0.001 | 0.02 | -0.042 | 0.025 | 0.008 | 0.021 | -0.014 | 0.016 | -0.035 | -0.154 | 0.04 | 0.017 | -0.026 | -0.052 | -0.007 | 0.016 | 0.001 | -0.254 (active)
PSME4 (UniProt Q14997) | 0.017 | -0.02 | -0.024 | -0.017 | -0.034 | -0.014 | -0.005 | -0.043 | 0.022 | -0.007 | 0.076 | 0.038 | 0.04 | 0.35 (active) | -0.014 | -0.069 | 0.02 | 0.053 | 0.001 | -0.137
PRKAR1A (UniProt P10644) | 0.15 | -0.051 | 0.059 | -0.103 | 0.053 | -0.028 | -0.085 | 0.203 | 0.055 | -0.01 | 0.213 | -0.054 | -0.068 | -0.122 | 0.071 | 0.001 | 0.023 | -0.032 | 0.132 | 0.705 (active)
PRPSAP2 (UniProt O60256) | -0.141 | -0.002 | -0.021 | -0.07 | -0.083 | -0.022 | -0.019 | -0.026 | -0.034 | -0.005 | 0.07 | 0.056 | -0.043 | -0.008 | -0.013 | -0.088 | -0.02 | 0.008 | -0.041 | 0.159
PDE4DIP isoform 4 (UniProt Q5VU43) | -0.027 | -0.049 | -0.012 | -0.044 | 0.358 (active) | -0.034 | -0.01 | -0.023 | 0.021 | 0.083 | 0.013 | 0.005 | -0.071 | -0.012 | -0.004 | -0.009 | -0.035 | 0.003 | -0.046 | 0.006
PPP1R35 (UniProt Q8TAP8) | -0.011 | 0.065 | 0.025 | 0.034 | -0.009 | -0.049 | 0.008 | -0.027 | 0.112 | -0.074 | 0.062 | 0.101 | -0.062 | 0.062 | 0.009 | 0.007 | -0.004 | 0.035 | 0.027 | -0.032
PRMT8 (UniProt Q9NR22) | 0.285 | -0.033 | 0.097 | 0.016 | -0.125 | 0.028 | 0.156 | -0.009 | -0.043 | 0.031 | 0.019 | -0.074 | 0.011 | 0.017 | 0.035 | -0.087 | -0.022 | -0.026 | -0.117 | -0.009
PIK3CD (UniProt O00329) | 0.042 | 0.079 | 0.018 | -0.04 | -0.1 | -0.051 | -0.156 |  | -0.013 | 0.096 | -0.069 | -0.036 |  | -0.076 | -0.229 |  | -0.059 | 0.288 | 0 | 
